Inconclusive results are not listed. Where a call stands in place of a potency, no number is given. Activity calls are given as the source filed them. The call rests on the fitted dose curve; in most records, active means well fitted inhibition curve with a large enough effect; inconclusive means small, poorly fitted or top-dose-only effect; inactive means flat fitted curve, though single readings scatter.
What follows are molecules tested against Phospholipid hydroperoxide glutathione peroxidase GPX4 (Homo sapiens) (UniProt P36969) (assay: Primary qHTS Assay for Inhibitors of Recombinant Selenoprotein Glutathione Peroxidase 4 (GPX4) (AID 1845192; further: nearly all actives have a fitted effect of over 65% in size)). Conditions: recombinant GPX4, GR-coupled NADPH fluorescence, 15 min; series mostly up to 50 µM.
Chain of Phospholipid hydroperoxide glutathione peroxidase GPX4 (Homo sapiens) (P36969 whole entry, looked up): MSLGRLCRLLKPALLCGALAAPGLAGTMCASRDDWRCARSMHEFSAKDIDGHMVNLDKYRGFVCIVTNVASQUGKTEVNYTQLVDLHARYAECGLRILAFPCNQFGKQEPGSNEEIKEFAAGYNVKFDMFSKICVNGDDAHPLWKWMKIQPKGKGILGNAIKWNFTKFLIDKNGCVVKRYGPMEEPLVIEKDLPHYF
How it was run: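 Steps: GPX4 plus compound, 30 min RT; add GR/GSH/NADPH master mix; start with cumene hydroperoxide; read 340/450 nm fluorescence at 0 and 15 min. Finals were 200 nM GPX4, 1 mM GSH, 0.5 mM CHP, 0.5 mM NADPH, 100 nM GR.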
For `CC1(C)CC[C@]23CO[C@@]4(CCC5[C@@]6(C)CC[C@H](O[C@@H]7OC[C@H](O[C@@H]8O[C@H](CO)[C@@H](O)[C@H](O)[C@H]8O[C@@H]8OC[C@@H](O)[C@H](O)[C@H]8O)[C@H](O)[C@H]7O[C@@H]7O[C@H](CO)[C@@H](O)[C@H](O)[C@H]7O)[C@@](C)(CO)C6CC[C@@]5(C)[C@]4(C)C[C@H]2O)[C@@H]3C1` (stereo not given in full), the Potency was “inactive”.
For `O=P(O)(O)OC(Cn1cncn1)(Cn1cncn1)c1ccc(F)cc1F`, the Potency was “inactive”.
For `CC(=O)OC1C(O)CC2(C)C(CCC3(C)C2CC=C2C4C5(CCC(CO[C@@H]6O[C@H](CO)[C@@H](O)[C@H](O)[C@H]6O)(OC5=O)C4(C)O)C(O)CC23C)C1(C)C` (stereo not given in full), the Potency was “inactive”.
In the case of `C[C@H]1C[C@@H]2[C@H]([C@@H](O)C[C@@]3(C)[C@H]2CC[C@]3(O)C(=O)COC(=O)CCC(=O)O)[C@@]2(C)C=CC(=O)C=C12`, the Potency was “inactive”.
`CC(=O)O[C@H]1CC[C@@]2(C)C(=CC[C@H]3[C@@H]4CC[C@H](C(C)=O)[C@@]4(C)CC[C@@H]32)C1` was tested, and the Potency was “inactive”.
`CCNC(=O)c1noc(-c2cc(Cl)c(O)cc2O)c1-c1ccc(OC)cc1` was tested, and the Potency was “inactive”.
For `COc1ccc(C(=O)Nc2ccccc2CCC2CCCCN2C)cc1` (stereo not given), the Potency was “inactive”.
With `Cc1cccc(C)c1N(CCCc1cccnc1)C(=O)C(C)N` (stereo not given) the Potency was “inactive”.
With `CN1CCC(c2cn(C)c3ccc(OS(=O)(=O)c4c(F)cccc4F)cc23)CC1` the Potency was “inactive”.
For `C[C@@H]1O[C@@H](O[C@H]2[C@H](O[C@H]3CC[C@@]4(C)C(CC[C@]5(C)C4C=C[C@]46OC[C@@]7(CCC(C)(C)C[C@H]74)[C@@H](O[C@@H]4O[C@@H](C)[C@H](O)[C@@H](O)[C@H]4O)C[C@]65C)[C@]3(C)CO)O[C@H](CO)[C@@H](O)[C@@H]2O[C@@H]2O[C@H](CO)[C@@H](O)[C@H](O)[C@H]2O)[C@H](O)[C@H](O)[C@H]1O` (stereo not given in full), the Potency was “inactive”.

— PubChem BioAssay (NCATS)
